# Assay outcomes: PubChem, Broad Institute
# TRPM1 prom inh: inhibitors of MITF-driven TRPM1 promoter in melanoma cells; SK-MEL-5 TRPM1 promoter luciferase, 24 h; inhibition, % at 12.5 µM; actives 0.83% (n = 330,000); AID 488899;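 active = mean inhibition across replicates of 60% or more, whatever share of single replicates reaches that level; inconclusive = some that reach 60%, reason not given; inactive = mean inhibition across replicates below 60%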
# Shn3 inh set2: Schnurri-3 reporter inhibition in Clone20 osteoblasts; inhibition, % at 12.5 µM; Clone20 osteoblast Shn3 3'UTR firefly luciferase, 24 h; actives 0.52% (n = 360,000);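 active = mean inhibition of at least 75% with every replicate also reaching 75%; inconclusive = mean inhibition at least 75% but some replicate below; inactive = mean inhibition below 75%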;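 note: 0% = median of neutral control wells and 100% = pilot-screen positive control compound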
# LGR2 inh: blocks bursicon-induced cAMP signaling via Drosophila LGR2. HEK293 LGR2, CRE-luciferase, bursicon-stimulated, 4 h. inhibition, % at 9.99 µM. actives 0.35% (n = 380,000);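 active = drop in luminescence signal, shown as inhibition above about 50% in the replicate tests, limit read from the data, passing the limit was not always enough; inconclusive = probably only some replicates passing the limit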;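 note: agonist challenge used bursicon conditioned medium at about half maximal strength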
# PAX8 reporter: PAX8 transcriptional activity inhibition. RMG-I TPO-luciferase reporter, SteadyGlo, 24 h. inhibition, % at 12.6 µM. actives 1.2% (n = 360,000). AID 652154;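 active = mean replicate inhibition at least 60% with every replicate also reaching 60%; inconclusive = only one of the two criteria is met; inactive = mean below 60% and not all replicates reaching 60%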;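 note: luciferase light reporting Pax8 driven TPO promoter activity; plate controls were median of neutral control wells for no effect and mitoxantrone controls for full effect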
# EWS-Fli block: blocks EWS/Fli oncoprotein-driven transcription; AID 651661; inhibition, % at 12.6 µM; actives 0.67% (n = 350,000); A673 NR0B1-luciferase reporter, viability-normalised;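 active = mean inhibition of at least 50% after viability correction, with every replicate also passing that limit; inconclusive = mean reaches 50% but only one of two replicates passes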;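 note: firefly luciferase signal divided by Alamar Blue viability fluorescence both relative to DMSO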
# EBV LMP1 NFkB: Epstein-Barr LMP1 NF-kappaB reporter inhibition; inhibition, % at 12.5 µM; LMP1-induced NF-kappaB luciferase reporter cells, luminescence; AID 504558; actives 0.69% (n = 350,000); in the data active = inhibition above about 41%; inconclusive = no clear call, values can overlap the other calls;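 note: 0% = neutral control wells and 100% = reference inhibitor control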
# Active calls of the source: *; ? = inconclusive; · = no result given. Most compounds without a hit are left out; they make up all but 2.2% or so of the library.
SMILES,TRPM1 prom inh,Shn3 inh set2,LGR2 inh,PAX8 reporter,EWS-Fli block,EBV LMP1 NFkB
CO[C@H]1CN(C)C(=O)c2ccc(NC(=O)c3ccccc3F)cc2OC[C@@H](C)N(CC2CC2)C[C@@H]1C,·,·,-4,·,1,·
COc1ccc(CN(C)C[C@H]2OCCCC[C@H](C)Oc3ccc(NC(=O)Nc4cccc5ccccc45)cc3C(=O)N([C@@H](C)CO)C[C@H]2C)cc1,·,·,1,19,45,·
O=C(Nc1nccs1)c1sc2ccccc2c1Cl,2,-10,·,·,·,-4
Cc1ccc(N=Nc2ccc3ccccc3c2O)cc1,21,10,30,-26,55*,4
CSc1nc(N2CCN(Cc3ccc4c(c3)OCO4)CC2)c2ccccc2n1,11,86*,4,·,·,-6
CC(C)(C)c1ccc(C(=O)Nc2sc3c(c2C(=O)O)CCC3)cc1,66*,29,39,80*,23,27
CCC(=O)NC(c1ccc(C)cc1)c1cc(Cl)c2cccnc2c1O (stereo unspecified),4,79,·,·,·,43*
COc1ccc(Cc2ccccc2C(=O)O)cc1,1,10,21,-8,3,-51
CCC(=O)N1CCC2(CC1)CN(C(=O)Nc1ccccc1F)[C@@H](CO)c1[nH]c3cc(OC)ccc3c12,·,·,-4,·,-8,·
OCCN(CCO)CC(O)COc1ccc(C23CC4CC(CC(C4)C2)C3)cc1 (stereo unspecified),51,31,-7,43,·,42*
COc1cc2c(c(OC)c1OC)-c1ccc(SC)c(=O)cc1C(NC=O)CC2 (stereo unspecified),64*,6,20,100*,62*,3
COc1ccc2c3c(n(C)c2c1)[C@H](CO)N(C(=O)c1ccccc1)CC31CN(C)C1,·,·,-3,·,-4,·
Cc1noc(C)c1S(=O)(=O)N(C)C[C@H]1Oc2ccc(NS(=O)(=O)c3ccc(Cl)cc3)cc2C(=O)N([C@@H](C)CO)C[C@H]1C,·,·,3,·,9,·
C[C@@H]1CCCCO[C@@H](CN(C)Cc2ccc3c(c2)OCO3)[C@@H](C)CN([C@H](C)CO)C(=O)c2cc(NC(=O)Nc3cccc4ccccc34)ccc2O1,·,·,-1,-5,2,·
CCC(=O)N1C[C@H](C)[C@H](OC)CN(C)C(=O)c2cc(NC(=O)c3cc(C)on3)ccc2OC[C@@H]1C,·,·,-11,·,-5,·
COCCNC(=O)C1CCC(CNS(=O)(=O)c2ccc(F)cc2)CC1 (stereo unspecified),-4,9,4,0,-14,6
CNC[C@@H]1Oc2ccc(NS(=O)(=O)c3c(C)noc3C)cc2C(=O)N([C@@H](C)CO)C[C@H]1C,·,·,-1,-30,-9,·
Cn1ncc(Cl)c1C(=O)NC1CCCC1,-9,2,10,11,-2,53*
COc1ccc(-c2cnc3c(NC=O)cc(-c4ccc(S(C)(=O)=O)cc4)cn23)cc1OC,·,11,15,22,6,·
CN(C)CCNC(=O)c1cc2c(s1)-c1ccc(Cl)cc1SC2,100*,17,2,93*,35,3
C[C@H]1CN([C@@H](C)CO)C(=O)c2cc(Br)cnc2O[C@H]1CN(C)S(=O)(=O)c1ccc(F)cc1,·,·,-14,·,-17,·
Fc1ccc(-c2nn(-c3ccccc3)cc2CNCc2ccccc2)cc1,-3,-2,-2,-11,15,-9
CCCCNC(=O)c1sc2nc(C)cc(COC)c2c1-n1cccc1,-2,3,·,5,·,4
O=C(COc1cccc(C(F)(F)F)c1)NNC(=O)c1ccc(=O)[nH]c1,-4,-4,-7,15,-2,72*
Cc1ccc(S(=O)(=O)N[C@H]2CC[C@H](CCn3cc(-c4cccnc4)nn3)O[C@@H]2CO)cc1,·,·,17,-14,-4,·
SMILES,TRPM1 prom inh,Shn3 inh set2,LGR2 inh,PAX8 reporter,EWS-Fli block,EBV LMP1 NFkB
CCOC(=O)c1c(NC(=O)c2nn(CC)cc2Br)sc(C)c1C,-12,84*,·,·,·,4
S=C1SCN(Cc2cccnc2)CN1Cc1cccnc1,32,-5,19,93*,29,20
C[C@@H]1CN([C@@H](C)CO)C(=O)c2cc(NC(=O)Nc3ccccc3)ccc2O[C@@H](C)CCCCO[C@@H]1CN(C)Cc1ccc(C(F)(F)F)cc1,·,·,6,74*,4,·
O=C(CC1CC1)Nc1ccc2c(c1)[C@H]1C[C@@H](CC(=O)N3CCOCC3)O[C@@H](CO)[C@H]1O2,·,·,-6,-2,-1,·
CC(=O)n1cc([C@@H]2C=C(C(N)=O)O[C@H](OCCCCO)C2)c2ccccc21,·,·,·,6,4,·
O=C(C=C=Nc1ccccc1)C(=O)N=C=Cc1ccccc1,82*,-3,21,80*,7,-10
N[C@H]1CC[C@H](CCn2cc(C3CC3)nn2)O[C@@H]1CO,·,·,15,·,-4,·
C[C@@H]1CN([C@H](C)CO)C(=O)c2cc(N(C)C)ccc2O[C@@H]1CN(C)Cc1ccc(C(=O)Nc2ccccc2N)cc1,·,·,·,50,74*,·
COCC(=O)N1CCCCN2[C@H](CO)[C@H](c3ccc(-c4cccc(C)c4)cc3)[C@@H]2C1,·,·,62*,-13,-4,·
CNC[C@@H]1Oc2c(NS(=O)(=O)c3cccs3)cccc2C(=O)N([C@@H](C)CO)C[C@@H]1C,·,·,1,·,-10,·
O=C(O)C[C@H]1CC[C@H](NC(=O)Nc2ccccc2)[C@H](CO)O1,·,·,-10,-10,-7,·
O=C(CCl)Nc1cn(-c2ccccc2)nc1-c1ccc(F)cc1,46,96*,-36,-32,33,-11
CCCCC[C@H]1CN(CCCC)C(=O)[C@@H]1CC(=O)NCc1ccccc1,3,3,19,8,-55,1
O=C(COc1ccc(/C=N/NC(=O)C(=O)N2CCCCCC2)cc1)Nc1ccccc1Cl,-31,4,5,78*,-41,-3
CC(=O)Nc1ccccc1C(=O)C(=O)Nc1ccc(C)c(F)c1,-31,-56,-25,69*,-111,-23
CCN1C(=O)[C@H]2[C@@H](c3ccc(-c4ccc(OC)cc4)cc3)N3CCC[C@@]3(C(=O)OC)[C@H]2C1=O,-18,90*,-40,-14,-6,4
CC(C)(C)c1ccc(C(=O)N2CCC(=O)N(C(CO)Cc3ccccc3)CC2)cc1 (stereo unspecified),-2,2,-4,-6,3,78*
COc1ccc2[nH]cc(CCNC(C)=O)c2c1,-2,12,-15,-5,-7,4
